Measured values published in PubChem BioAssay AID1259415 (National Center for Advancing Translational Sciences (NCATS), 2018).
Screen size: about 410,000 compounds; about 18,000 (4.4%) were called active. Inconclusive results (about 7%) are left out. This excerpt belongs to a sample that is enriched for actives. Unmarked numbers belong to inactive results. No stated cut-off is given here; in the data, active means activity change below about -60%; inconclusive means no clear call, values can overlap the other calls; inactive means above about -39%.

Assay: qHTS Assay for inhibitors of the human cytomegalovirus (HCMV)
Details: HFF cells, HCMV-luciferase reporter, 72 h; at 57.5 µM; active compounds read low
Method in brief: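 Two compound doses tested in HFFs infected with HCMV-luciferase, MOI 1 PFU/cell, 72 h at 37C. Lysate luminescence read with OneGlo; data normalized against buffer-only and 10uM Salinomycin inhibitor controls.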
On the % scale 0 is the no-effect control and ±100 the full control effect.

Row | Compound | activity change, negative = inhibition
1 | O=C(Nc1ccc(Cl)cc1)c1cccc(OC(=S)N2CCOCC2)c1 | -103% (active)
2 | CC(C)NC(=O)C1CCC(Cn2c(=O)c3sccc3n(Cc3ccc(F)cc3)c2=O)CC1 (configuration not stated) | 23.5%
3 | COc1ccccc1CNC(=O)C(Cc1ccccc1)NS(=O)(=O)c1ccc2c(c1)oc(=O)n2C (configuration not stated) | 5.72%
4 | COc1ccc(S(=O)(=O)c2c(Nc3cccc(Cl)c3)sc(C(=O)c3ccccc3)c2N)cc1 | 20.4%
5 | CCOc1ccc(CNC(=O)c2cccc(Nc3nc4ccccc4n4nnnc34)c2)cc1OC | -17.1%
6 | CCOc1ccc(-c2cc3c(=O)n(CC(=O)NCc4ccc(OC)cc4)ccn3n2)cc1 | 78.4%
7 | Cc1cc(C)c2nc(SCC(=O)N(C)C3CCS(=O)(=O)C3)cc(C)c2c1 (configuration not stated) | 25.8%
8 | CC[n+]1c(C)n(-c2ccccc2)c2ccc(NC(C)=O)cc21 | -79.8% (active)
9 | CCCCCOc1ccc(CSC2=NCCN2)cc1[N+](=O)[O-] | 9.19%
10 | O=C(OCCO)c1cc(Cl)c(C(=O)OCCO)cc1Cl | -29.4%
11 | CCS(=O)(=O)N1CCc2cc(C(=O)NCc3ccc(C)cc3)ccc21 | -3.25%
12 | CCOC(=O)c1ccccc1NC(=O)CCc1c(C)nc2c(c1C)c(=O)n(C)c(=O)n2C | 5.18%
13 | COc1ccc(CCNc2nc(-c3ccc(Cl)cc3)cc(C(F)(F)F)n2)cc1OC | -19.1%
14 | O=C(Nc1ccc2c(c1)OCCO2)c1ccc(Cl)c(S(=O)(=O)N2CCCCC2)c1 | -72.6% (active)
15 | Cc1c(C)n(Cc2ccc(Cl)cc2)c2ccc(C(=O)N3CCN(c4ccccc4F)CC3)cc12 | 0%
16 | O=C(CC(c1cccs1)N1Cc2ccccc2C1=O)Nc1ccc(F)c(F)c1 (configuration not stated) | -28.8%
17 | CC1(C)OC(=O)C2=C(CC(CCc3ccccc3)OC2c2ccc(Cl)cc2)O1 (configuration not stated) | 7.29%
18 | CN(C)CCCn1c(-c2ccc(Cl)cc2)csc1=Nc1ccccc1 | -19.8%
19 | Cc1ccc(CCNC(=O)c2ccc3c(c2)N(Cc2cc(C)ccc2C)C(=O)c2ccccc2S3=O)cc1 (configuration not stated) | -0.139%
20 | COCCN(CCOC)c1nc(N)c2c(N)nc3c(c2c1C#N)CC(=O)N3Cc1ccc(Cl)cc1 | 30.8%
21 | COc1ccc(CCNC(=O)CCCCn2c(=O)c3ccccc3n(Cc3ccccc3)c2=O)cc1OC | -9.1%
22 | CC(=O)c1ccc(N2CCN(c3nc4c(S(=O)(=O)c5ccccc5)nnn4c4ccc(Cl)cc34)CC2)cc1 | 8.15%
23 | CCCOc1ccc(NC(=O)CC2C(=O)N(c3ccccc3)C(=O)N2Cc2ccco2)cc1 (configuration not stated) | 38.3%
24 | O=C(CCC(=O)N1CC2CCCN2c2ccccc21)NCc1ccccc1Cl (configuration not stated) | -6.89%
25 | O=C(CCCN1C(=O)/C(=C/c2cccs2)SC1=S)Nc1ccc(O)cc1 | -92.8% (active)
26 | CCOC(=O)c1c(NC(=O)c2ccc(S(=O)(=O)N3CCCC(C)C3)cc2)sc2c1CCN(C(C)C)C2 (configuration not stated) | -62.5% (active)
27 | O=C(NN=Cc1ccco1)C(=O)Nc1ccc(Cl)c([N+](=O)[O-])c1 | 63.3%
